Test results published in PubChem BioAssay (NCI).
The panel holds about 83,000 compounds, 20% with a hit somewhere; the sample as a whole holds those more often.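 Cell lines were cultured in 96-well plates, exposed to a single compound concentration, and assessed for percent growth 48 hours later.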 Values without a mark were called inactive. Activity calls are given as the source filed them. How the source made its calls: active means growth percent below 10; inactive means the rest.

Tests used:
Test in all cases: NCI-60 one-dose screen, 48 h (100 = growth as untreated, 0 = no growth, -100 = all killed)
Settings in all cases: 10 µM unless noted
[1] = tested on: DU-145 prostate
[2] = tested on: K-562 leukemia
[3] = tested on: MALME-3M melanoma
[4] = tested on: MDA-MB-231 breast
[5] = tested on: RXF 393 renal
[6] = tested on: SF-268 CNS
[7] = tested on: SF-295 CNS
[8] = tested on: SF-539 CNS
[9] = tested on: UACC-257 melanoma
[10] = tested on: M14 melanoma
[11] = tested on: HCT-15 colon
[12] = tested on: HT29 colon
[13] = tested on: SNB-75 CNS
[14] = tested on: SNB-19 CNS
[15] = tested on: U251 CNS
[16] = tested on: PC-3 prostate
[17] = tested on: UACC-62 melanoma
[18] = tested on: LOX IMVI melanoma
[19] = tested on: SK-MEL-28 melanoma
[20] = tested on: SK-MEL-5 melanoma

Row | Compound | growth [1] | growth [2] | growth [3] | growth [4] | growth [5] | growth [6] [%] | growth [7] [%] | growth [8] | growth [9] | growth [10] | growth [11] [%] | growth [12] | growth [13] | growth [14] [%] | growth [15] [%] | growth [16] [%] | growth [17] | growth [18] | growth [19] | growth [20]
1 | Cc1ccc(NC(=O)c2[nH]c(SCCN(C)C)nc2-c2ccc(F)cc2)cc1Nc1ccc2ncn(C)c(=O)c2c1 | 80.1% | 40.2% | -12.8% (active) | 40.6% | 71.5% | 71.1 | 82.9 | 65% | 22% | 2.94% (active) | 65.4 | 21.4% | 66% | 92.4 | 66.6 | 88.5 | 12.5% | 28% | 16.5% | –
2 | CC(=O)c1c(O)c(C)c(O)c2c1OC1=CC(=O)/C(=C(/C)N)C(=O)C12C (stereo not given) | 100% | 83% | 96.9% | 90.8% | 92.2% | 95.2 | – | 99.7% | 100% | 93.6% | 83.3 | 65.1% | 91.5% | 103 | 94.7 | 85.1 | 77.8% | 86.6% | 105% | 88.4%
3 | C=C(C)[C@@H]1CC[C@]2(C)[C@H](CC=C3[C@@H]4C[C@](C)(C(=O)N5CCN(C)CC5)CC[C@]4(C)CC[C@]32C)[C@@]1(C)CCC#N | 88.3% | 23.4% | 77% | 85.9% | 84.9% | 72.5 | 95 | 70.2% | 51.4% | 66.6% | 38.2 | 33.2% | 79.1% | 89.4 | – | 30.6 | 53.5% | 47.6% | – | 18.9%
4 | Nc1nonc1-c1nc2ccccc2n1Cc1ccc(F)cc1 | 80.7% | 10.6% | 46.2% | 60% | 37.8% | 66.3 | 68.5 | 49.9% | 75.4% | 28.2% | 30.4 | 17.3% | 32.4% | 63.8 | – | 61.7 | 48.8% | 49.1% | 61.3% | 56.8%
5 | Cc1ccc(S(=O)(=O)NC(CCC(=O)Nc2ccc(Cl)cc2)C(=O)Nc2ccc(Cl)cc2)cc1 (stereo not given) | 45.8% | 2.8% (active) | 14.2% | -5.94% (active) | 22.9% | 38.8 | 10.5 | -20.5% (active) | 45.6% | 32.2% | 18.9 | 14.2% | -17.2% (active) | 14.1 | – | 17.8 | 2.47% (active) | 6.06% (active) | 64.3% | 21.2%
6 | Cc1ccccc1N1C(c2ccccc2)=NNC12C=CC(=O)c1c(O)cccc12 (stereo not given) | 94.9% | 63.3% | 75.1% | 73.5% | 115% | 76.7 | 54.5 | 76.2% | 45.3% | 75.5% | 29.5 | 91.7% | 81.7% | 60.8 | 34.9 | 46.7 | 12% | 7.11% (active) | 102% | –
7 | c1ccc(-c2[nH]c3ccccc3c2-c2ccccc2)cc1 | 99.7% | 83.4% | 93.9% | 84.7% | 149% | 106 | 87.9 | 84.6% | 101% | 89.5% | 79.6 | 88.4% | 84.7% | 97.5 | 87.8 | 79.4 | 75.8% | 79.8% | 119% | –
8 | CC1CCN(Cc2ccc(NC(=O)c3cc4ccc5cccnc5c4[nH]3)cc2)CC1 | 2.24% (active) | 8.98% (active) | 10.2% | 23.2% | -3.5% (active) | 37.4 | – | 8.44% (active) | -40.6% (active) | -22.5% (active) | 22.2 | 6.27% (active) | 14.5% | 64.6 | 14.7 | 41.6 | -65.4% (active) | 8.82% (active) | -31.9% (active) | 2% (active)
9 | Cc1cc(O)c(C2=NN(c3ccc(S(N)(=O)=O)cc3)C(c3ccc(Cl)cc3)C2)c(C)c1Cl (stereo not given) | 49.3% | 21% | 103% | 59% | 48.1% | 61.7 | 20.4 | 79% | 74.1% | 39.1% | 65.2 | 55.1% | 67.4% | 89.8 | – | 12.1 | 53% | 52.4% | 76.3% | 81.7%
10 | Fc1ccc(-c2ccnc3nc(-c4ccncc4)nn23)cc1 | 101% | 98.1% | 114% | 113% | 105% | 97.1 | 111 | 101% | 111% | 107% | 103 | 97.3% | 90.1% | 112 | 104 | 97.2 | – | 100% | 111% | –
11 | c1ccc2c(c1)cnc1ccccc12 | 111% | 97.2% | 127% | 108% | 88.5% | 97.4 | 113 | 101% | 103% | 99.6% | 98.4 | 94.6% | 93.6% | 99.2 | 109 | 102 | 98.9% | 104% | 118% | –
12 | COc1ccc(NC(=O)/C=C/c2ccc(NC(=O)N3CCCC3)cc2)cn1 | 106% | 99.4% | 96.8% | 97.5% | 109% | 101 | 99.8 | 97% | 103% | 103% | 94.1 | 106% | 102% | 102 | – | 96.5 | 101% | 98.4% | – | 99.8%
13 | CC(=O)c1c(C)nc(-c2cc(C)cc(Cl)c2)nc1-c1cccc(Oc2ccccc2)c1 | 85.8% | 19.9% | 74.8% | 55% | 90.5% | 71 | 77.3 | 86% | 81.1% | 31.7% | 60.2 | 39.5% | 72.4% | 79.3 | 76.1 | 53.4 | 52.1% | 78.4% | 76.2% | –
14 | Cc1cc(C)cc(Nc2cc(C)nc3nc(C(F)(F)F)nn23)c1 | 38.1% | 20.2% | 45.5% | 50.1% | 52.1% | 28.7 | – | 4.14% (active) | 30.7% | 24% | 30.4 | 41.5% | 61.6% | 45.7 | 31.5 | 57.1 | -33.8% (active) | 24.1% | 50.8% | 32.1%
15 | CCCCn1c(C)nc2cc(Nc3nc(Cl)nc4nc[nH]c34)ccc21 | 89.6% | 90.3% | 79.8% | 75% | 81.9% | 92.4 | 74.5 | 76.3% | 100% | 86.8% | 90.7 | 83.6% | 78.4% | 87.4 | – | 59.7 | 73% | 90.4% | 99.4% | 73.6%
16 | COc1cc2nccc(Oc3ccc(NC(=O)C4(C(=O)Nc5c(F)cc(F)cc5F)CC4)cc3)c2cc1Oc1ccc(N)cn1 | 80.7% | 7.69% (active) | 59% | 65.9% | 65.8% | 55.5 | 30.6 | 21.2% | 53.8% | 56.9% | 45.5 | 34.8% | 21.7% | 78.7 | – | 51.5 | 24.4% | 49.4% | – | 29%
